Here are results for 13 molecules from PubChem BioAssay (NCI).

Some test systems named below: HCT-15 colon; HT29 colon; SNB-75 CNS; SNB-19 CNS; U251 CNS; PC-3 prostate; SK-MEL-5 melanoma; UACC-62 melanoma; LOX IMVI melanoma; SK-MEL-28 melanoma.
Common to all, as to assay: NCI-60 one-dose screen, 48 h (100 = growth as untreated, 0 = no growth, -100 = all killed)
Holding throughout (details): 10 µM unless noted

About 83,000 compounds went through this panel and 20% of them were active in at least one assay; those are over-represented in the sample as a whole.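 48-hour exposure, single concentration, 96-well plates; percent growth endpoint where 0 means no net growth. Active: below 10.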 A number with no mark means an inactive call. Activity calls are given as the source filed them.

`COc1ccc(C2=C/C(=C\c3ccccc3O)C(=O)N2Cc2ccccc2)cc1`: the growth in the assay with HCT-15 colon is 67.6%; with HT29 colon it was 102%; with SNB-75 CNS, 92.3%; in the assay with SNB-19 CNS, 82.3%; in the assay with U251 CNS it was 83.9%; in the assay on PC-3 prostate it was 52.2%. The growth was 66.2% in the assay with SK-MEL-5 melanoma, 63.9% with UACC-62 melanoma, 81% in the assay with LOX IMVI melanoma and 79.9% in the assay with SK-MEL-28 melanoma.
In the case of `CCOc1ccc(-c2cc(C3(S(=O)(=O)c4ccc(C)cc4)CC=CC3)on2)cc1`, the growth is 75.3% in the assay on HCT-15 colon; 77.7% with HT29 colon; 97.3% in the assay with SNB-75 CNS; 95.4% in the assay with SNB-19 CNS; 89.4% in the assay on U251 CNS; 75.2% in the assay with PC-3 prostate. Further, the growth was 69.8% in the assay on SK-MEL-5 melanoma, 66.7% in the assay on UACC-62 melanoma, 91.1% with LOX IMVI melanoma and 115% in the assay with SK-MEL-28 melanoma.
On to `O=C(c1ccc(F)cc1)C1CCN(CCn2c(=O)[nH]c3ccccc3c2=O)CC1`, for which the growth in the assay with HCT-15 colon is 105%; in the assay with HT29 colon, 98.4%; with SNB-75 CNS, 92.6%; in the assay on SNB-19 CNS, 110%; in the assay on U251 CNS, 101%; with PC-3 prostate, 87.4%. The growth in the assay on SK-MEL-5 melanoma is 94.2%; with UACC-62 melanoma, 102%; in the assay on LOX IMVI melanoma, 98.7%; with SK-MEL-28 melanoma it was 108%.
Consider `C=CC(=O)NCc1cccc(Nc2ncc(Br)c(NCCCNC(=O)C3CCC3)n2)c1`, for which the growth in the assay on HCT-15 colon was 0.948% (active); with HT29 colon, -18.2% (active); with SNB-75 CNS, -70.4% (active); in the assay with SNB-19 CNS, 3.56% (active); in the assay on U251 CNS, -2.33% (active); with PC-3 prostate, 7.62% (active). For the same molecule, the growth in the assay on SK-MEL-5 melanoma is -39.8% (active); in the assay on UACC-62 melanoma, -41.6% (active); with LOX IMVI melanoma, -41.1% (active); in the assay with SK-MEL-28 melanoma, -15.7% (active).
In the case of `COc1cc2cc(Oc3ccc(NC(=O)Nc4ccc(F)c(C(F)(F)F)c4)cc3)c(C)nc2cc1OCCN1CCCCC1`, the growth in the assay on HCT-15 colon was -71.5% (active); in the assay with HT29 colon, -74% (active); with SNB-75 CNS, 92.7%; in the assay with SNB-19 CNS it was 62.9%; in the assay on U251 CNS, -85.3% (active); with PC-3 prostate, -76% (active). Also, the growth with SK-MEL-5 melanoma was -89.3% (active); in the assay on UACC-62 melanoma, 50.6%; in the assay on LOX IMVI melanoma, -70.4% (active); in the assay on SK-MEL-28 melanoma, -62.5% (active).
With `COc1cc(/C=C/c2cc(/C=C/c3ccc(O)c(OC)c3)n(C(=O)Nc3ccc(C)cc3C)n2)ccc1O`, the growth was 3.84% (active) in the assay with HCT-15 colon; -38.5% (active) with HT29 colon; -30.5% (active) with SNB-75 CNS; 2.45% (active) in the assay with SNB-19 CNS; -12.3% (active) with U251 CNS; -10.8% (active) in the assay on PC-3 prostate. Moreover, the growth in the assay on SK-MEL-5 melanoma was -83.4% (active); in the assay with UACC-62 melanoma, -48.5% (active); in the assay with LOX IMVI melanoma, -29.8% (active); in the assay on SK-MEL-28 melanoma it was 5.57% (active).
Turning to `COc1ccc(/C=C\c2cc(OC)c(OC)c(OC)c2)cc1OCC(=O)Nc1nc2ccccc2s1`, the growth is 23% with HCT-15 colon; 1.98% (active) with HT29 colon; 30.3% in the assay with SNB-75 CNS; 43.8% with SNB-19 CNS; 13.9% in the assay on U251 CNS; 31.1% with PC-3 prostate. In addition, the growth in the assay with SK-MEL-5 melanoma was -64% (active); in the assay with UACC-62 melanoma it was 28%; in the assay on LOX IMVI melanoma it was 11.5%; in the assay on SK-MEL-28 melanoma, 65.4%.
As to `[2H]C([2H])([2H])Oc1c(F)cccc1/C=C/C(=O)/C=C(O)/C=C/c1cccc(F)c1OC([2H])([2H])[2H]`, the growth is 81.4% in the assay on HCT-15 colon; 103% in the assay on HT29 colon; 114% in the assay on SNB-75 CNS; 94.4% in the assay with SNB-19 CNS; 87.8% in the assay with U251 CNS; 88.4% in the assay on PC-3 prostate. The growth in the assay with SK-MEL-5 melanoma is 101%; with UACC-62 melanoma it was 92%; in the assay with LOX IMVI melanoma it was 85.8%; in the assay with SK-MEL-28 melanoma, 98.1%.
Regarding `Cn1ncc(CC(=O)O)c1-n1nnc2cc(Cl)ccc2c1=O`, the growth is 107% with HCT-15 colon; 103% with HT29 colon; 81.1% in the assay with SNB-75 CNS; 96% in the assay with SNB-19 CNS; 103% with U251 CNS; 103% in the assay on PC-3 prostate. The growth is 110% in the assay with SK-MEL-5 melanoma, 94.8% in the assay with UACC-62 melanoma, 103% in the assay on LOX IMVI melanoma and 144% with SK-MEL-28 melanoma.
As to `Cn1ccnc1C(=O)/C=C/c1ccc(CC(=O)Nc2cc(F)c(F)c(F)c2)cc1`, the growth was 9.67% (active) in the assay with HCT-15 colon; 10.7% with HT29 colon; -3.33% (active) with SNB-75 CNS; 20.3% in the assay with SNB-19 CNS; 8.83% (active) in the assay with U251 CNS; 26.1% with PC-3 prostate. The growth in the assay on SK-MEL-5 melanoma was 62.5%; in the assay with UACC-62 melanoma, 43.9%; in the assay with LOX IMVI melanoma, -3.99% (active); in the assay on SK-MEL-28 melanoma it was 93.5%.
Turning to `COc1ccccc1NC(=O)n1c(=O)cc(C)c2ccc(O)cc21`, the growth with HCT-15 colon was 104%; with HT29 colon, 106%; in the assay with SNB-75 CNS it was 101%; in the assay on SNB-19 CNS, 106%; in the assay on U251 CNS it was 106%; in the assay with PC-3 prostate, 99.9%. Moreover, the growth with SK-MEL-5 melanoma is 98.3%; with UACC-62 melanoma, 100%; in the assay with LOX IMVI melanoma it was 105%; in the assay on SK-MEL-28 melanoma, 113%.
With `Cc1ccc(C2(C)NC(=O)N(CC(=O)Nc3cccc(C)c3)C2=O)cc1` (stereo not given), the growth was 94.4% in the assay on HCT-15 colon; 96.6% in the assay with HT29 colon; 77.1% in the assay with SNB-75 CNS; 102% in the assay on SNB-19 CNS; 99.1% in the assay on U251 CNS; 60.1% in the assay with PC-3 prostate. Moreover, the growth in the assay on SK-MEL-5 melanoma was 98.3%; in the assay with UACC-62 melanoma it was 84%; in the assay with LOX IMVI melanoma it was 96.3%; with SK-MEL-28 melanoma, 107%.
`CCN=c1sc2c(n1NC(=O)c1cc3ccc1CCc1ccc(cc1)CC3)C(=O)c1ccccc1C2=O`: the growth in the assay on HCT-15 colon is -68.1% (active); in the assay on HT29 colon, 49%; with SNB-75 CNS it was -98.2% (active); with SNB-19 CNS it was -74.3% (active); in the assay with U251 CNS it was -81.5% (active); in the assay on PC-3 prostate it was -2.79% (active). For the same molecule, the growth in the assay on SK-MEL-5 melanoma is -96.9% (active); in the assay on UACC-62 melanoma, -54% (active); in the assay on LOX IMVI melanoma, -83.9% (active); with SK-MEL-28 melanoma, -81.2% (active).
